In PubChem BioAssay (NCATS):
Values joined by “and” are separate entries in the source; they are usually repeats but may differ in a detail not shown here. Identical values can stand only once. Records with an inconclusive call do not appear. Some compounds were tested as several samples or in several runs, with calls that do not always agree. Active and inactive are the calls of the source. Unless noted, the call rests on the fitted dose curve; in most records, active means well fitted curve in the direction sought with a large enough effect; inconclusive means small, poorly fitted or top-dose-only effect, or another doubt; inactive means no such curve, though single readings can be large; an effect the other way counts as inactive or inconclusive.

Columns and labels:
[1] = target: Voltage-gated inwardly rectifying potassium channel KCNH2 (Homo sapiens) (UniProt Q12809); test: qHTS Assay for Small Molecule Inhibitors of the Human hERG Channel Activity (AID 588834);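 further: lower thallium flux fluorescence means stronger hERG block; nearly all actives have a fitted effect of over 50% in size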; further: potency means the concentration at half of the fitted maximal effect
Voltage-gated inwardly rectifying potassium channel KCNH2 (Homo sapiens), sequence (Q12809 whole entry, looked up): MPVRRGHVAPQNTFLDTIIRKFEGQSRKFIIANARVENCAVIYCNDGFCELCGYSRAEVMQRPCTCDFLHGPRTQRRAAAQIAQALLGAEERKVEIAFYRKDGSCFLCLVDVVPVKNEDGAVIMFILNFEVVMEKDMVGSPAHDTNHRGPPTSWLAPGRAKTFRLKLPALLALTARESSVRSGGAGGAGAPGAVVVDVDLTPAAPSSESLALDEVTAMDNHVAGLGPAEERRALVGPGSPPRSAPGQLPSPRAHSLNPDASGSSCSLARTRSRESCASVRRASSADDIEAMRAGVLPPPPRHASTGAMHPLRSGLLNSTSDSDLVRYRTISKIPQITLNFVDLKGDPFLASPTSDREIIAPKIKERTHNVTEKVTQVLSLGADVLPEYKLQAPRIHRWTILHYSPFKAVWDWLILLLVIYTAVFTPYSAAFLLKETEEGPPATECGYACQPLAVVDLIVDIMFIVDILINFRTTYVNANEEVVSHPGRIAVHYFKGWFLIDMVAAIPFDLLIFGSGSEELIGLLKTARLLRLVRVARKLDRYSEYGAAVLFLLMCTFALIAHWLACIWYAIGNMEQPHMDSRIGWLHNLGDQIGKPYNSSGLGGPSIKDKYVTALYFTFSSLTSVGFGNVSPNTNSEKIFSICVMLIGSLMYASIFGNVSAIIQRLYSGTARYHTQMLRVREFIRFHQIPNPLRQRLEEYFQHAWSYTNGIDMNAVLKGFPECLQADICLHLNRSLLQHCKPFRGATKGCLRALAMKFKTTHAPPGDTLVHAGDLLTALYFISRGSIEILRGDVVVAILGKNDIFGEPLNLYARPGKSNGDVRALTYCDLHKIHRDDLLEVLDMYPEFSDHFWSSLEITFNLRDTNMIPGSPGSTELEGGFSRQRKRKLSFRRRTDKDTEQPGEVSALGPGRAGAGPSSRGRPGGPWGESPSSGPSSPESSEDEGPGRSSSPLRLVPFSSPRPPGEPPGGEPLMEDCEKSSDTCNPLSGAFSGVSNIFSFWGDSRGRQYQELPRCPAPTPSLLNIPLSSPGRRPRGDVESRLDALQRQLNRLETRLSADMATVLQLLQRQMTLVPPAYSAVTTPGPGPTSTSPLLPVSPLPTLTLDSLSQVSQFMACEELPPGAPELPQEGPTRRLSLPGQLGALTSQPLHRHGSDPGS
Outline: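 Homogeneous FluxOR thallium flux assay using hERG-expressing U2OS cells (BacMam). Compound treatment about 10 minutes preceded stimulation; reduced fluorescence taken as channel block.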

[2] = target: Luciferin 4-monooxygenase (Photinus pyralis) (UniProt P08659); test: Biochemical firefly luciferase enzyme assay for NPC (AID 624030); further: nearly all actives have a fitted effect of over 70% in size; further: potency means the concentration at half of the fitted maximal effect
Luciferin 4-monooxygenase (Photinus pyralis), sequence (P08659 whole entry, looked up): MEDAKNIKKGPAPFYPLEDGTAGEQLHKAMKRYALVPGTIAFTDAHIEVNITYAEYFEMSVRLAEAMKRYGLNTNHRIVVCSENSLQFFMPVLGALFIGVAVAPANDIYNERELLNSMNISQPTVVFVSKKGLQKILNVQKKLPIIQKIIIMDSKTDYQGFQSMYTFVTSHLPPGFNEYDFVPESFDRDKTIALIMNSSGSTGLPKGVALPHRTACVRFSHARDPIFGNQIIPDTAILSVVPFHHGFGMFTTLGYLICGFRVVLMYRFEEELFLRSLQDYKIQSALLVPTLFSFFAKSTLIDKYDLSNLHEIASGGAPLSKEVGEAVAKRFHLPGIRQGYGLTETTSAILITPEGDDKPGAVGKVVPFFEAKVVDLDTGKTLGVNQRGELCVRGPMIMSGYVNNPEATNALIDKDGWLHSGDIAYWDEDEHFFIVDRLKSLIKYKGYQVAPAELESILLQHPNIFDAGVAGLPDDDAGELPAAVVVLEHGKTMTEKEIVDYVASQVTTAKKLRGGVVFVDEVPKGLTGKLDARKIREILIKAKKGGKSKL
Outline: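 Purified P. pyralis luciferase at 10 nM in 50 mM Tris Acetate (final), luminescence read within 5 minutes of enzyme addition to compounds. Activity normalised to PTC124 versus DMSO; concentration-response curves classed by r2, magnitude and activity.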

[3] = S16 Schwann cell viability assay (CellTiter-Glo assay) (AID 624031); further: nearly all actives have a fitted effect of over 70% in size; further: potency means the concentration at half of the fitted maximal effect
Outline: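 Luminescent ATP read-out (CellTiter-Glo) after 24 h compound exposure of native S16 rat Schwann cells at 37 °C. Signals were normalized between cell-free wells and DMSO-treated cells, set as 0% activity.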

[4] = S16 Schwann cell PMP22 intronic element firefly luciferase assay (AID 624032); further: nearly all actives have a fitted effect of over 30% in size; further: potency means the concentration at half of the fitted maximal effect
Outline: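 Rat S16 Schwann cells stably carrying firefly luciferase driven by a PMP22 intronic element, in 10% FBS, treated 24 h at 37 C. ONE-Glo luminescence normalized to PTC124 control and DMSO (0%); curves classed by r2, magnitude and activity.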

[5] = S16 Schwann cell PMP22 intronic element beta-lactamase assay (AID 624044; calls by dose curve; further: nearly all actives have a fitted effect of over 15% in size; further: potency means the concentration at half of the fitted maximal effect)
Outline: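 Beta-lactamase reporter under a PMP22 intronic regulatory element in stable S16 rat Schwann cells; 24 h compound exposure. 460 nm blue signal normalized between DMSO (0%) and potassium clavulanate, with 535 nm FRET tracking viability; curves classed by r2 and response.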

[6] = qHTS assay for small molecule activators of the p53 signaling pathway (AID 651743; active means well fitted activation curve with a large enough effect in the signal ratio, not every such curve was filed as active; the % refers to the signal ratio; further: series mostly up to about 92 µM; % of control where 0% means no effect); details: HCT-116 p53RE-bla, beta-lactamase FRET ratio, 16 h; activation: stronger effect = higher value
Outline: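 Reporter: beta-lactamase driven by p53 response elements, stably integrated in HCT-116 cells. Cells seeded at 4,000/well, 5 h preincubation, compound (DMSO) 16 h at 37 C; B/G FRET substrate 2 h RT; fluorescence intensity read.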

[7] = target: Peroxisome proliferator-activated receptor alpha (Homo sapiens) (UniProt Q07869); test: qHTS assay for small molecule agonists of the peroxisome proliferator-activated receptor alpha (PPARalpha) signaling pathway (AID 651778); details: PathHunter PPARalpha complementation, chemiluminescence, 6 h; stronger effect = higher value; further: % of control where 0% means no effect
Peroxisome proliferator-activated receptor alpha (Homo sapiens), sequence (Q07869 whole entry, looked up, the tested form may be a part): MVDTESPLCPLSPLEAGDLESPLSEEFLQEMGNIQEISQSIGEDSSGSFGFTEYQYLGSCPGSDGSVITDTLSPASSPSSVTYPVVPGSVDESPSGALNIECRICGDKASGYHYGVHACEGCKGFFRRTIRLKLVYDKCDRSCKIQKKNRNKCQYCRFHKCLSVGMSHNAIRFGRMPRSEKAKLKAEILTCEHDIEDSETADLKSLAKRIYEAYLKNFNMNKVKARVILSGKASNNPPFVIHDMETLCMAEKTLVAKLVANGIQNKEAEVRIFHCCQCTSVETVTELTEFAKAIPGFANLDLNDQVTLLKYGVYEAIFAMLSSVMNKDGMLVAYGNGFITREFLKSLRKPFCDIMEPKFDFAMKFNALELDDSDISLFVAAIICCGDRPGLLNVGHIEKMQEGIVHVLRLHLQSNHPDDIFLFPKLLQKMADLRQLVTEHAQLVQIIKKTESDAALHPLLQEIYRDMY
Outline: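 Enzyme-fragment complementation assay in which ligand-bound PPARalpha translocates and forms an active enzyme that generates chemiluminescence. Cells were plated overnight, exposed to compound for 6 hr at 37 C, and then given detection reagent for 60 min at room temperature.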

[8] = qHTS assay for small molecule activators of the nuclear factor-kappa B (NF-kB) signaling pathway (AID 651749; active means well fitted activation curve with a large enough effect in the signal ratio; the % refers to the signal ratio; further: series mostly up to about 77 µM; % of control where 0% means no effect); details: NF-kB-bla ME-180 cells, beta-lactamase FRET ratio, 16 h; stronger effect = higher value
Outline: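 NF-kB-bla ME-180 cells, 2,000/well; 23 nL compound or DMSO pinned; 16 hr, 37C/5% CO2; beta-lactamase FRET read-out.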

[9] = qHTS assay for small molecule disruptors of the mitochondrial membrane potential - 1 hr assay (AID 651754; calls by dose curve; further: potency means the concentration at half of the fitted maximal effect; nearly all actives have a fitted effect of over 35% in size)
Outline: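 Read-out: dye fluorescence at 490 nm ex/535 nm em (monomers) and 540 nm ex/590 nm em (aggregates) in HepG2 cells. Compound exposure 1 hr at 37C, followed by 30 min dye loading.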

[10] = qHTS assay for small molecule disruptors of the mitochondrial membrane potential - 5 hr assay (AID 651755; calls by dose curve; further: on the % scale 0 is the no-effect control and ±100 the full control effect; nearly all actives have a fitted effect of over 40% in size)
Outline: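 Read-out: ratiometric Mito-MPS fluorescence, green monomer (ex 490/em 535) vs red mitochondrial aggregate (ex 540/em 590). HepG2 cells treated 5 hr at 37C before 30 min dye loading.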

[11] = target: Tumor necrosis factor (Homo sapiens) (UniProt P01375); test: qHTS assay to identify small molecules that stimulate Tumor Necrosis Factor-alpha (TNF-alpha) secretion (AID 651757; active means well fitted curve in the direction sought with a large enough effect in the signal ratio; the % refers to the signal ratio; further: 0% is about no effect)
Tumor necrosis factor (Homo sapiens), sequence (P01375 whole entry, looked up): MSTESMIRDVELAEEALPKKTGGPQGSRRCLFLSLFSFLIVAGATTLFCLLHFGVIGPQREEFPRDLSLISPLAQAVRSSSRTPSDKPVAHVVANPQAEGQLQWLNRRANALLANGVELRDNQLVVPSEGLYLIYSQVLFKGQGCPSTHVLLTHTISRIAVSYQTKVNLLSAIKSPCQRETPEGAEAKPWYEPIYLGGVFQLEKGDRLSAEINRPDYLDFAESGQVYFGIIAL
Outline: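 THP-1 cells, 3000/well; compound 17 hrs, 37 C; add cryptate/XL665 anti-TNF-alpha antibody pair; 3 hr RT; TR-FRET (HTRF) read of secreted TNF-alpha. Quantitative HTS format.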

[12] = qHTS assay for environmental chemicals that activate the Aryl hydrocarbon Receptor (AhR) signaling pathway (AID 651777); details: 1A2-DRE human hepatoma cells, luciferase, 24 h; activation: stronger effect = higher value; further: % of control where 0% means no effect; nearly all actives have a fitted effect of over 15% in size
Outline: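 1A2-DRE human hepatoma reporter line; 1,200 cells/well; cmpd or DMSO 24 h, 37 C/5% CO2; One-Glo 30 min RT; luciferase lum.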

CN(C)CCOC(c1ccc(Cl)cc1)c1ccccn1 (stereo not drawn)
inactive: Potency [2] | Potency [3] | Potency [4]
active: Potency [1] 14.1 µM

Cc1cccc(C)c1NC(=O)CN1CCCCCC1
inactive: Potency [1] | Potency [2] | Potency [3] | Potency [4]

Nc1ccc(C(=O)NCC(=O)O)cc1
inactive: Potency [1] | Potency [2] | Potency [3] | Potency [4]

CC(C)(C)NC[C@H](O)COc1cccc2c1CCCC2=O
inactive: Potency [1] | Potency [2] | Potency [3] | Potency [4]

N=C(N)N1CCc2ccccc2C1
inactive: Potency [1] | Potency [2] | Potency [3] | Potency [4]

C/C=C/C=N/NC(=O)c1ccncc1
inactive: Potency [1] | Potency [2] | Potency [3] | Potency [4] | Potency [5]

COc1cc(N)c(Cl)cc1C(=O)NC1CCN(Cc2ccccc2)CC1
inactive: Potency [2] | Potency [3] | Potency [4] | Potency [5]
active: Potency [1] 5.01 µM

CCCCCCCCNC(C)C(O)c1ccc(SC(C)C)cc1 (stereo not drawn)
active: Potency [1] 0.631 µM | Potency [3] 14.4 µM | Potency [4] 22.8 µM
inactive: Potency [2]

O=C(c1ccc(F)cc1)C1CCN(CCn2c(=S)[nH]c3ccccc3c2=O)CC1
inactive: Potency [2] | Potency [3] | Potency [4] | Potency [5]
active: Potency [1] 0.251 µM

COc1ccc(/C=N/NC(=O)c2ccncc2)cc1OC
inactive: Potency [1] | Potency [2] | Potency [3] | Potency [4] | Potency [5]

CN1CCN(c2cc3c(cc2F)c(=O)c(C(=O)O)cn3-c2ccc(F)cc2)CC1
inactive: Potency [1] | Potency [2] | Potency [3] | Potency [4]

CCNC(=O)NCc1cccc(Cl)c1
inactive: Potency [1] | Potency [2] | Potency [3] | Potency [4] | Potency [5]

Nc1ccc(S(=O)(=O)Nc2cnc3ccccc3n2)cc1
inactive: Potency [1] | Potency [2] | Potency [3] | Potency [4] | Potency [5]

CC(=O)NO
inactive: Potency [1] | Potency [2] | Potency [3] | Potency [4] | Potency [5]

COc1ccc(CN(CCN(C)C)c2ncccn2)cc1
inactive: Potency [1] | Potency [2] | Potency [3] | Potency [4]

CN1CCN(c2c(F)cc3c(=O)c(C(=O)O)cn4c3c2SCC4)CC1
inactive: Potency [1] | Potency [2] | Potency [3] | Potency [4]

CCCCc1cc2ccccc2c(OCCN(C)C)n1
active: Potency [1] 7.94 µM
inactive: Potency [2] | Potency [3] | Potency [4] | Potency [5]

Cc1cc(NS(=O)(=O)c2ccc(N)cc2)nc(C)n1
inactive: Potency [1] | Potency [2] | Potency [3] | Potency [4]

CCCCN=C(N)N=C(N)N
inactive: Potency [1] | Potency [2] | Potency [3] | Potency [4] | Potency [5]

O=C1C(CCS(=O)c2ccccc2)C(=O)N(c2ccccc2)N1c1ccccc1 (stereo not drawn)
inactive: Potency [1] | Potency [2] | Potency [3] | Potency [4] | Potency [5]

C[C@@H](O)[C@H]1C(=O)N2C(C(=O)O)=C(S[C@@H]3CN[C@H](CNS(N)(=O)=O)C3)[C@H](C)[C@H]12
inactive: Potency [1] | Potency [2] | Potency [3] | Potency [4] | Potency [5]

Nc1ccc(S(=O)(=O)NCc2ccccc2)cc1
inactive: Potency [1] | Potency [2] | Potency [3] | Potency [4] | Potency [5]

Cc1c[nH]c2ccccc12
inactive: Potency [1] | Potency [2] | Potency [3] | Potency [4]

COc1ccc(C(=O)c2ccccc2O)c(O)c1
inactive: Potency [1] | Potency [2] | Potency [3] | Potency [4] | Potency [5]

Nc1nc(N)c(-c2ccccc2)s1
inactive: Potency [1] | Potency [2] | Potency [3] | Potency [4] | Potency [5]

OCc1ccccn1
inactive: Potency [1] | Potency [2] | Potency [3] | Potency [4]

NS(=O)(=O)c1ccc(Cl)c(S(N)(=O)=O)c1
inactive: Potency [1] | Potency [2] | Potency [3] | Potency [4]

CC(=O)Nc1ccc(OC(=O)c2ccccc2OC(C)=O)cc1
active: Potency [4] 32.2 µM
inactive: Potency [1] | Potency [2] | Potency [3]

COc1ccc(-c2cc(C(F)F)nn2-c2ccc(S(N)(=O)=O)cc2)cc1F
inactive: Potency [1] | Potency [2] | Potency [3] | Potency [4] | Potency [5]

CC(=O)OC[C@H]1O[C@@H](n2ncc(=O)[nH]c2=O)[C@H](OC(C)=O)[C@@H]1OC(C)=O
active: Potency [5] 9.99 µM
inactive: Potency [1] | Potency [2] | Potency [3] | Potency [4]

CCC(CC)(CC(=O)Nc1cccc(/C=C/c2nc(C3CCC3)cs2)c1)C(=O)O
active: Potency [2] 5.73 µM
inactive: Potency [1] | Potency [3] | Potency [4] | Potency [5]

COc1cc(C(=O)NCc2ccc(OCCN(C)C)cc2)cc(OC)c1OC
inactive: Potency [1] | Potency [2] | Potency [3] | Potency [4] | Potency [5]

CCOc1ccccc1OCCN[C@H](C)Cc1ccc(OC)c(S(N)(=O)=O)c1
inactive: Potency [2] | Potency [3] | Potency [4] | Potency [5]
active: Potency [1] 14.1 µM

CC(=O)NCCCCCC(=O)O
inactive: Potency [1] | Potency [2] | Potency [3] | Potency [4]

CN(C)C(=O)Nc1ccc(Cl)c(Cl)c1
inactive: Potency [1] | Potency [2] | Potency [3] | Potency [4] | activation [6] 3.41% | max response [7] 0.591%

CCCCC(CC)COC(=O)c1ccc(N(C)C)cc1 (stereo not drawn)
inactive and 28.2 µM (active): Potency [1]
inactive: Potency [2] | Potency [3] | Potency [4] | Potency [5] | activation [6] 0.436% and -4.01% | activation [8] -1.46% and -0.821% | Potency [10] | outcome [11] | activation [12] 8.87% and 0.16% | max response [7] 0.44% and -4.46%
active: Potency [9] 7.5 µM
